From PubChem BioAssay AID1347165 (National Center for Advancing Translational Sciences (NCATS), 2019) come the findings set out here.

The whole screen tested about 220,000 compounds, of which about 5,700 (2.6%) were called active. Roughly 18% stayed inconclusive and do not appear here. This is one part of a sample in which actives are shown more often than they occur. Unmarked numbers belong to inactive results. The call rests on the fitted dose curve; in most records, active means well fitted inhibition curve with a large enough effect; inconclusive means small, poorly fitted or top-dose-only effect; inactive means no such curve, though single readings can be large or run the other way.
Potency means the concentration at half of the fitted maximal effect.

In this experiment the target is Lysine-specific demethylase 5B (Homo sapiens) (UniProt Q9UGL1). The experiment can be described thus: Primary screen for KDM5B Histone Demethylases FDH-coupled qHTS. Further: nearly all actives have a fitted effect of over 70% in size. On activity change, negative = inhibition: 0% is about no effect. To be noted: FDH-coupled NADH fluorescence (FDH is formaldehyde dehydrogenase); series mostly up to 57.7 µM; activity change, negative = inhibition: at the top concentration. In a few lines: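 Measured: NADH fluorescence change, 30 min, RT. System: KDM5BΔAP 200 nM final, H3K4me3 peptide, α-KG, Fe(II), ascorbate, NAD⁺ plus FDH, pH 7.5 HEPES. Compounds: titrated, 10 min pre-incubation with enzyme.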
Chain of Lysine-specific demethylase 5B (Homo sapiens) (Q9UGL1 whole entry, looked up): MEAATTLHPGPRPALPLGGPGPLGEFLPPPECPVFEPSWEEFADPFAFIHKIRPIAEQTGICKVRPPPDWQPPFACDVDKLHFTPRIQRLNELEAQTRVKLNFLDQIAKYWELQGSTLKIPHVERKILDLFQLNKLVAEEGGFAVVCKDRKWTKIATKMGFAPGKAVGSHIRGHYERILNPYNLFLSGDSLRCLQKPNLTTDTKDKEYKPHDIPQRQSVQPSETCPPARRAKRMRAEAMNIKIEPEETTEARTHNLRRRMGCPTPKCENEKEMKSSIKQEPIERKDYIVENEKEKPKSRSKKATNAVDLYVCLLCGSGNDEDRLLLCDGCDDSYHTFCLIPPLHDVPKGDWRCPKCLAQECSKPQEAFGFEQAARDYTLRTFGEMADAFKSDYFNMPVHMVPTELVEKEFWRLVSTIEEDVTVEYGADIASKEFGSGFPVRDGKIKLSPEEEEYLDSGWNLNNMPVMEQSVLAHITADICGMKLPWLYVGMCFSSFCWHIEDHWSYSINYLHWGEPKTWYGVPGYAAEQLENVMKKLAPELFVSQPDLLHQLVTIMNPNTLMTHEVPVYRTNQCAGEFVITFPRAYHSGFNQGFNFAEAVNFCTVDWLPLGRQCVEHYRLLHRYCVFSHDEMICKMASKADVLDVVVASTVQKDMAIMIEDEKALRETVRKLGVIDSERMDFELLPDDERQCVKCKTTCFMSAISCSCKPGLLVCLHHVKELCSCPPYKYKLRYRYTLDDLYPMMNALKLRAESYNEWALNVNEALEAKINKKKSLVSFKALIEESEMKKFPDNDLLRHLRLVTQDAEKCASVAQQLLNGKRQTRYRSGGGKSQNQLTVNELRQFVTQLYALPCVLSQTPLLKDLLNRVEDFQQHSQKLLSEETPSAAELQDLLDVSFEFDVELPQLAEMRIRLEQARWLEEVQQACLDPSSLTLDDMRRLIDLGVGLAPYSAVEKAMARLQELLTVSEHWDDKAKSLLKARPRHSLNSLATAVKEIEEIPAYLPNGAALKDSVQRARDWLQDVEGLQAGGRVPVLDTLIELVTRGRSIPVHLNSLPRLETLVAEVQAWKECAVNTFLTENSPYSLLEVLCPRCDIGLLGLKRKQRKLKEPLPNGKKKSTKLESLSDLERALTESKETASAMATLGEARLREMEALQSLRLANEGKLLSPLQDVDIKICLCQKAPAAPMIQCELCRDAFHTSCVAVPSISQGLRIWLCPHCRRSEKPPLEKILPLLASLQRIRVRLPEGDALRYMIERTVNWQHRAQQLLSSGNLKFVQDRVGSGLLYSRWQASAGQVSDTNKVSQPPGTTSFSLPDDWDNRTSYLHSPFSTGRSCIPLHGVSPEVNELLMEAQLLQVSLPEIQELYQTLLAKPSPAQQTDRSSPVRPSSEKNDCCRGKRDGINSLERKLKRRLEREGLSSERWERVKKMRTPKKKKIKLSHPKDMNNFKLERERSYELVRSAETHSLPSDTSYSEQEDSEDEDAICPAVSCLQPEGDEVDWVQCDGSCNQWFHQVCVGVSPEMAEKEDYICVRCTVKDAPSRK
For orientation: qHTS replaces the single test concentration by a dilution series.
On to `Cc1ccccc1C(=O)N1CCN(c2ccc([N+](=O)[O-])c(-n3nc(C)c4ccccc4c3=O)c2)CC1`, for which the “activity change, negative = inhibition” value was 8.7%.

Consider `COc1ccc(-c2cc3nc4c(c(=O)n3[nH]2)CCN(C(=O)c2ccccc2C)C4)cc1`, for which the Potency is 20 µM (active).

On to `c1ccc(CNCc2cccc3ccccc23)cc1`, for which the “activity change, negative = inhibition” value is -14.2%.

In the case of `Cc1c(C(=O)N(Cc2nc3ccccc3c(=O)[nH]2)C(C)C)oc2ccc(Cl)cc12`, the “activity change, negative = inhibition” value was -4.06%.

For the compound `Cc1cccc(-c2cnc3n[nH]c(-c4ccc5c(c4)OCO5)c3n2)c1`, the “activity change, negative = inhibition” value was 7.1% [at 86.2 µM].

Regarding `O=C(NC1CCN(c2nc3ncccc3o2)CC1)c1ccc(Cl)nc1`, the Potency was 25.1 µM (active).

Take `CCc1ccc(CN(C(=O)c2cc(=O)c3cc(C)cc(C)c3o2)C2CCS(=O)(=O)C2)cc1` (stereo not drawn): the “activity change, negative = inhibition” value was -0.964%.

For `CCc1nonc1NC(=O)COc1ccc(C)c(C)c1`, the “activity change, negative = inhibition” value was 7.03%.

Regarding `CC(C)(C)c1nc(C(=O)N2CCOCC2)n2ccccc12`, the Potency is 100 µM (active).

For `COc1cccc(-c2nc(N3CCOCC3)cc3c2CN(CC2CC2)C3=O)c1`, the Potency was 39.8 µM (active).

For the compound `O=C(NCc1ccccc1)C1CCN(c2nc3ccccc3o2)CC1`, the “activity change, negative = inhibition” value was 11.2%.

Consider `O=C(CN1CCCCCC1)Nc1ccc(Cl)cc1F`, for which the “activity change, negative = inhibition” value is -11.6%.

Turning to `CN(C)C[C@@H]1CN(C)C[C@H]1NC(=O)c1cc2ccccc2[nH]1`, the Potency was 25.1 µM (active).

For `Cc1cc(N)n(CC(=O)N[C@@H]2COCC[C@@H]2OCc2c(C)noc2C)n1`, the “activity change, negative = inhibition” value is -15.9%.

Turning to `COc1cccc(CN2CCN(Cc3ncccc3C)CC2)c1O`, the “activity change, negative = inhibition” value was -54.2%.

Consider `COc1ccc(CN2CC(Oc3ccc(F)c(F)c3)C2)cc1`, for which the “activity change, negative = inhibition” value is -0.531% [at 149 µM].

With `COc1cccc(NC(=O)c2csnn2)c1`, the “activity change, negative = inhibition” value is -29.2%.

Consider `COCCN(C)C[C@H]1C[C@H](CO)CN(C(=O)c2ccc(C(C)C)[nH]c2=O)C1`, for which the “activity change, negative = inhibition” value is -34.1%.

As to `CCOc1ccc(CC(=O)N2CCC(C3CCN(C(=O)NC)CC3)C2)cc1` (stereo not drawn), the “activity change, negative = inhibition” value is 4.36%.

For `CCNC(=O)NC(=O)CN1CCCC(c2nc3ccccc3o2)C1` (stereo not drawn), the “activity change, negative = inhibition” value was 2.2%.

Consider `O=C(NCc1nnc2n1C(C(=O)NC1CC1)CC2)c1ccncc1` (stereo not drawn), for which the “activity change, negative = inhibition” value was 1.09% [at 149 µM].

Regarding `CCc1noc(-c2cn(C3CCN(C(=O)c4cccc(OC)c4)C3)nn2)n1` (stereo not drawn), the “activity change, negative = inhibition” value is -12.9%.

In the case of `CSc1ccc(CNC(=O)c2noc(-c3ccc(C)cc3)n2)cc1`, the “activity change, negative = inhibition” value is -6.66%.

Take `CC1(C)C2CCC1(CS(=O)(=O)NCCc1c[nH]c3ccccc13)C(=O)C2` (stereo not drawn): the “activity change, negative = inhibition” value was -1.56%.

Take `CCC(=O)Nc1cc(C(=O)NCc2ccc(N3CCOCC3)cc2)c2ccc(C)nc2c1`: the Potency was 14.1 µM (active).

With `CN(C)C(=O)NC1CCN(c2nc3ncccc3o2)CC1`, the Potency was 31.6 µM (active).

`Cc1ccc(N(CC(=O)NC2CCCCCCC2)S(=O)(=O)N(C)C)cc1`: the “activity change, negative = inhibition” value was 15.6%.

Take `CCc1nc(-c2ccc(OC3CCN(C(=O)Cc4c[nH]c5ccccc45)C3)cc2)no1` (stereo not drawn): the “activity change, negative = inhibition” value is 7.34%.

As to `CN(C)[C@@H]1CN(C(=O)c2cccn2C)CC[C@@H]1CO`, the “activity change, negative = inhibition” value is 12.6%.

With `COc1ccccc1C(=O)N1CCCN(c2nnc3ccccn23)CC1`, the Potency is 31.6 µM (active).

With `COc1nc2nc(CCc3ccccc3)n(C)c2cc1-c1cncnc1`, the “activity change, negative = inhibition” value was -15.5% [at 86.2 µM].

With `N#Cc1ccc(O[C@@H]2COCC[C@H]2NC(=O)CCCn2cccn2)cc1`, the “activity change, negative = inhibition” value is -3.46%.

For `COc1ccc(OC2CN(Cc3cccn3C)C2)cc1`, the Potency is 44.7 µM (active).

As for `NC(=O)CN1CCC(NC(=O)c2ccc(Oc3ccc(F)cc3)cc2)CC1`, the “activity change, negative = inhibition” value is 2.21%.

For `CCN1CCN(C(c2ccccc2)c2c(O)cc(C)n(CC)c2=O)CC1` (stereo not drawn), the “activity change, negative = inhibition” value is 4.49%.

On to `CN(C)Cc1cccc(-c2cc(-c3ccncc3)c3cncn3c2)c1`, for which the Potency is 28.2 µM (active).

On to `Cc1cn2nc(C(=O)NCc3ccc(F)cc3)cc2c(N2CCCC2)n1`, for which the Potency is 25.1 µM (active).

As to `CNC(=O)[C@@H]1CN(Cc2cccc(OC)c2)C[C@H]1CO`, the “activity change, negative = inhibition” value is -15.8%.

As for `Cc1cc(C)c(NC(=O)CSc2nc3ccncc3[nH]2)c(C)c1`, the “activity change, negative = inhibition” value is -14.4%.

Turning to `CC(=O)c1ccc(N2CCN(C(=O)CCNC(=O)Cn3ccc4ccccc4c3=O)CC2)cc1`, the “activity change, negative = inhibition” value is -4.99%.

For the compound `O=C(NC1CCCN(c2cc(-c3ccccc3)[nH]n2)C1)c1cccc2[nH]ccc12` (stereo not drawn), the Potency was 28.2 µM (active).

Take `CCCn1c(NC(=O)CCOc2ccccc2)nc2ccccc21`: the “activity change, negative = inhibition” value was 8.15%.

Consider `CC(C)(C)OC(=O)N1CCN(C(=O)c2cc(-c3ccncc3)nc3ccccc23)CC1`, for which the “activity change, negative = inhibition” value is 8.94%.

On to `CC(C)c1nccn1CCCNc1nc(-c2ccncc2)nc2c1cnn2C`, for which the Potency was 22.4 µM (active).

Turning to `COC(=O)[C@@H]1C[C@@H](NC(=O)c2ccc(-c3nnn(C)n3)cc2)CN1C`, the “activity change, negative = inhibition” value is -8.97%.

For the compound `CC(=O)Nc1cccc(-c2n[nH]c3c2CC(=O)N(Cc2ccccc2F)C3)c1`, the “activity change, negative = inhibition” value is 19% [at 86.2 µM].

For `CC(NC(=O)c1ccc2c(c1)CCCC2)c1ccccc1` (stereo not drawn), the “activity change, negative = inhibition” value is 18.5%.

In the case of `COc1ccc(OC2CCN(C(C)=O)CC2)c(C(=O)N(C)Cc2ccc3nccnc3c2)c1`, the “activity change, negative = inhibition” value was -11.7%.

As for `COC(=O)C1CCN(C(=O)CC[C@H]2CNC(=O)[C@@H]3[C@@H](CCN3Cc3cccs3)N2C)CC1`, the “activity change, negative = inhibition” value was -14.8%.

As for `Cc1[nH]c2ccc(C(=O)N3CCN(C)CC3)cc2c1C`, the “activity change, negative = inhibition” value was 16.8%.

In the case of `Cc1[nH]c2ccccc2c1C(=O)C(C)Sc1nnc(C2CC2)o1` (stereo not drawn), the “activity change, negative = inhibition” value is 1.67%.

As to `Cc1cnc(C(=O)N(C)Cc2ccc(Cl)s2)cn1`, the “activity change, negative = inhibition” value was 6.09%.

Consider `CCCS(=O)(=O)N1Cc2c(ncn2Cc2ccc(Cl)cc2)C[C@H]1C(=O)OC`, for which the “activity change, negative = inhibition” value was -11.5% [at 86.2 µM].

As to `COc1ccc(OC)c(NC(=O)COc2c(C)cc(C)cc2C)c1`, the “activity change, negative = inhibition” value was 9.24%.

Turning to `CSc1ncc(C(=O)Nc2ccc(Cl)cc2)c(C(F)(F)F)n1`, the “activity change, negative = inhibition” value was -8.68%.

In the case of `CCc1cc(CC)n(-c2nc3c(c(=O)n(C)c(=O)n3C)n2C)n1`, the “activity change, negative = inhibition” value is 15.4%.

Regarding `O=C(c1cccnc1)N1CCC(Cc2nc(C3CCOCC3)no2)CC1`, the “activity change, negative = inhibition” value was -22.2%.

Consider `CC(C)(C)c1cc(NC(=O)Nc2cc(Cl)cc(Cl)c2)no1`, for which the “activity change, negative = inhibition” value was 6.25%.

Regarding `N#Cc1c(N)n[nH]c1CCCNc1ncnc2c1oc1ccccc12`, the “activity change, negative = inhibition” value is -1.15%.

As for `Cc1noc(-c2cccc(OC3CN(C(=O)NCCc4ccccc4)C3)c2)n1`, the “activity change, negative = inhibition” value was 11.7%.

`CC(C)C1=NOC2(CCN(C(=O)c3ccccc3F)C2)C1` (stereo not drawn): the “activity change, negative = inhibition” value is 2.96% [at 149 µM].

Regarding `NC(=O)c1cccc(-c2ncc3c(n2)OCCN(CC2CC2)C3=O)c1`, the “activity change, negative = inhibition” value was -6.2% [at 86.2 µM].

For the compound `COc1ccc(-n2cnc3cc(C(=O)NC4CCCC4)ccc32)cc1`, the “activity change, negative = inhibition” value is -23.1%.
